Among the data in PubChem BioAssay AID1159506 (National Center for Advancing Translational Sciences (NCATS), 2015) are seed-corrected z-score values, retold here.

In all, about 59,000 sequences were measured (the read-out: median about -0.00055, lowest 2% from about -2 on). Only a selection was taken, and the lowest values are over-represented in it overall.

A short description of the assay: Identification of proteins required for the processing of the EWS-FLI1 nascent transcript.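 Further: robust z of luciferase light less the median z of siRNAs with the same seed.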 Particulars: TC32 Ewing sarcoma NR0B1-luc vs CMV-luc (EWS-FLI1 target promoter against control promoter), 48 h; screened at 20 nM (by protocol). The protocol:
Ewing sarcoma (ES) cells depend on the EWS-FLI1 fusion transcription factor for cell survival. Using an assay of EWS-FLI1 activity and genome-wide siRNA screening we have identified proteins required for the processing of the EWS-FLI1 nascent transcript. Parallel genome-wide siRNA-mediated RNAi screens were conducted in Ewing sarcoma TC32 cell lines expressing a luciferase (luc) reporter protein driven by either the promoter of the EWS-FLI1 target gene NR0B1 (TC32-NR0B1-luc) or the CMV promoter (TC32-CMV-luc). Luciferase activity was assessed 48 hours post siRNA-transfection.
Twenty microl of serum-free media containing Lipofectamine RNAiMax (0.05 microl) was added to wells containing siRNA (0.8 pmol). Lipid and siRNA were allowed to complex for 45 min at ambient temperature before addition of 600 cells in RPMI-1640, 20% FBS to yield final transfection mixtures containing 20 nM siRNA in RPMI-1640, 10% FBS. Luciferase expression was measured using OneGlo (Promega, Madison, WI). The genome-wide screening campaign was conducted using Ambion's human genome library version 4.1 (Ambion, Austin TX). This library targets approximately 21000 human genes, three siRNAs per gene. Each siRNA is arrayed in an individual well of a 384-well plate. Parallel transfections were conducted in TC32-NR0B1-luc and TC32-CMV-luc cell lines and luciferase expression (OneGlo, Promega) was assayed 48 h later on a PerkinElmer Envision 2104 Multilabel plate reader (PerkinElmer, Waltham, MA). Qiagen's AllStars Negative control was incorporated on all screening plates for normalization (16 wells per plate). Qiagen, Germantown, MDsiGL4 was incorporated as a positive transfection control (16 wells per plate) on all plates. […] The raw luciferase data for the NR0B1- and CMV-luc screens were normalized and z-score-MAD transformed using standard methods (Chung et al., 2008). The miRNA-like seed sequence of every siRNA was determined and the median z-score for all siRNA sequences with the same seed sequence was calculated. This z-score was subtracted from the z-score associated with each siRNA with that seed sequence to generate a seed-adjusted z-score value (Z) that was used when the results for the three siRNAs corresponding to each gene were compared (Marine et al., 2012)
As for UUUCCGUACAUGAAGCAGC against AGBL5, the seed-corrected z-score was -0.0403.

In turn, UUGACUAUAAGUAAGUCUC against STXBP5 showed a seed-corrected z-score of -2.91.

UUCUCGAUGCUUGUGGUUU against DMBX1 showed a seed-corrected z-score of -0.553.

In turn, AACCGGAUUAAGGAAAGUG against BTBD1 showed a seed-corrected z-score of -0.375.

Consider UAAGCGAAUAGGAUGCGCU against YWHAEP5, for which the seed-corrected z-score is -1.53.

As for UUAUCGAUGUCUUCGUGCC against GCK, the seed-corrected z-score is -0.301.

Regarding UACCGGUCGAGGCUGAUCA against HRH2, the seed-corrected z-score was -2.03.

As for UGUUGUUGUGACAAAAUCG against EIF5, the seed-corrected z-score is 0.296.

UUUGGGCAGAUAGAAGGAG against ADAMTS15 displayed a seed-corrected z-score of 0.203.

As to AUGGUCUUCACUCUUGUGC against CCR9, the seed-corrected z-score is -3.14.

In the case of AUGGAUUCUUCAAUCGUCC against SMARCAD1, the seed-corrected z-score is 0.8.

Sequence UAUGCUUGCAGUCCACUGG against DYNLT3 registered a seed-corrected z-score of 1.02.

Sequence UCUUAUCCAAGGGACCAGC against MED1 showed a seed-corrected z-score of -0.541.

The sequence UCUUAGACCCUGGAGGUGG against TBRG4 returned a seed-corrected z-score of -0.178.

AUAGGAGAUCGCAUCGCCC against CACFD1: the seed-corrected z-score was found to be -0.00387.

As for AUAGGCAGCAGUGCACUCG against 5-Sep, the seed-corrected z-score was -1.81.

As to UUUCUCAUCACUAGAAGUC against PPIH, the seed-corrected z-score worked out at -0.684.

Take AUGGUAGACACCUUAGUUC against RPL7P23: the seed-corrected z-score is -2.39.

With UUGCGGGUGACAAUCUCCC against CROCC, the seed-corrected z-score is 0.165.

Turning to UCCGAGAUGAGGUAUUAGG against PPIP5K2, the seed-corrected z-score was 0.207.

UUCGGUUCAAGUUUAGCAG against TM9SF2 had a seed-corrected z-score of -0.205.

UGCGUUUUUAAGCAUGUGC against RPL17 gave a seed-corrected z-score of -2.46.

UACAGAUAAACGAUGAUGC against TMEM104 came in with a seed-corrected z-score of -0.0479.

Regarding ACACCUGUGACUAAGACCC against SDR39U1, the seed-corrected z-score is -0.296.

For UUCUGCAUAAGUAGUUUUC against INIP, the seed-corrected z-score is -2.13.

AAACCUUCCAUUGUUGAGG against ACADVL gave a seed-corrected z-score of 0.629.

For the sequence UCUUUGUUCCAUCAUGACC against NDUFAF7, the seed-corrected z-score was 0.211.

For the sequence UAGCCAUUCUCGCUCAUGC against AZU1, the seed-corrected z-score is 0.88.

As for UCCCGGUCUGCAUUCUUCC against PHKA1P1, the seed-corrected z-score was determined as -0.749.

Turning to AUUCUCACCAUAAAGAGCA against LOC729722, the seed-corrected z-score is -2.33.

With UCUCAUCCAGGUACCAGCC against FTCD, the seed-corrected z-score was -0.292.

Sequence ACUAGGAUCACGACUUUCC against SLC30A9 returned a seed-corrected z-score of -0.286.

On to UCCAUUUCAGGAGCUACGC against OTULIN, for which the seed-corrected z-score was -2.32.

UUGGUCUAGACUACUCUCC against KRT5 showed a seed-corrected z-score of -0.431.

AUGUUUUCGCUGGAGUUGG against SSBP4 displayed a seed-corrected z-score of 0.9.

UCCAUGAGCGCAAUCAUGC against CAPN3 came in with a seed-corrected z-score of 0.116.

For UUUUCCACAACCGUAGUCA against GOLGA8G, the seed-corrected z-score amounted to 0.524.

With UCAUAGGACCAGUCAAUGC against CPA2, the seed-corrected z-score is 0.13.

AAUACAAUAGCAUAUACUC against RBBP9 displayed a seed-corrected z-score of 0.306.

Turning to AAGUCUGCGAUUAAAGCUG against DTNBP1, the seed-corrected z-score is -2.27.

On to AUACUUGCGAUAAAGGUGC against CSGALNACT1, for which the seed-corrected z-score was found to be -1.05.

Sequence UAACGAUACAUUUGCUUGG against SGIP1 gave a seed-corrected z-score of 0.118.

With UUUACCACAGGUUUCUUCC against HIRIP3, the seed-corrected z-score came out at -0.591.

UCUGGAAUUUGGGUUGAUG against C1orf105 displayed a seed-corrected z-score of -0.114.

For the sequence UAUCUAGCAGCUCUCCCAG against AMHR2, the seed-corrected z-score came to 0.151.

AAUGGUGUCAGUUCCUCUG against ETFA had a seed-corrected z-score of 0.854.

For UCCAUAGCAGGAUUAUUGC against ACSL4, the seed-corrected z-score was -4.37.

Turning to UUUGUUCAAGGUUAAUCCC against LRRC27, the seed-corrected z-score is 0.333.

UAGAGCACAGGAUAGAACC against RAP1GAP showed a seed-corrected z-score of 0.295.

Sequence UUUGUAACAUCAAUCAGAG against EXOC4 registered a seed-corrected z-score of 0.287.

UUGCAGAUCUUUUCGCACC against S100A9 registered a seed-corrected z-score of -0.59.

With AUACUGGAUAUCAUAGUUC against ARG2, the seed-corrected z-score was -2.32.

AAAGUUACGCACCCAAUUG against GBA registered a seed-corrected z-score of 0.249.

As to AACACGUUGCCUGUCUUUC against NUTM2A-AS1, the seed-corrected z-score is 0.413.

In turn, UUAACUGCAUCCCUAAUCC against AVEN yielded a seed-corrected z-score of -1.22.

UUAGUACAGAUGCAGUUCU against OR56A5 registered a seed-corrected z-score of -14.6.

Consider UUUUUCUGAACUCUCGUCU against C1orf174, for which the seed-corrected z-score worked out at -1.93.

AGUGAAUCGAGAGCAAUGG against ELP5 showed a seed-corrected z-score of 0.672.

Consider AUGCGGUUCAGGAACUUGG against SBNO2, for which the seed-corrected z-score is -2.46.

UUAUUAGAGAGAAAAGCAC against PRAC1 gave a seed-corrected z-score of 0.7.

For UGCUUGACAACUGGCCACC against RPL18AP4, the seed-corrected z-score was -0.411.

Regarding UGUUUCGUAAACAUUCACC against FUT10, the seed-corrected z-score was -0.285.

UUAGAUACGACAUAAGCAG against PGAP1: the seed-corrected z-score was 0.122.

For the sequence UAUCUCCUCAGCUAAUUCG against SLC17A8, the seed-corrected z-score was 0.0229.

Sequence UUCUAUGAAAUCGUAAGGC against ME2 came in with a seed-corrected z-score of -0.054.

With AUAGCCUCCAGUCCAAUUG against TM2D3, the seed-corrected z-score is -2.03.
